Experimental findings from PubChem BioAssay are described below.

Several values for one entry are separate records, joined by “and”; a condition that tells them apart may be missing. Equal entries are not always repeated. Records with an inconclusive call do not appear. Activity calls are given as the source filed them. Unless noted, no stated cut-off is given here; in the data, active means inhibition above about 80%; inactive means the rest.

Test [1] in a line: growth inhibition of DIPG glioma cells, dose response, cell-based, SU-DIPG-XIII, MIPE5.0, CellTiter-Glo, qHTS (AID 1347064; cut-off not given, nearly all actives have AC50 up to about 23 µM;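 on AC50: cells exposed to compound for 48 hours before the viability read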). Conditions: SU-DIPG-XIII viability, CellTiter-Glo ATP luminescence. On the technique in general: Cellular ATP, detected with luciferase, serves as a proxy for viable cell number.
Test [2] is described as follows: viability loss in pontine glioma line – cell-based, SU-DIPG-XXV, MIPE5.0, CellTiter-Glo, qHTS, dose response (AID 1347065; cut-off not given, nearly all actives have AC50 up to about 26 µM;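 further: cells exposed to compound for 48 hours before ATP readout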). Conditions: CellTiter-Glo ATP luminescence.
Test [3] in a line: SU-DIPG-XXV glioma cell viability, MIPE5.0 library, qHTS (AID 1347068; cut-off not given, nearly all actives have IC50 up to about 30 µM).
Test [4] is described as follows: JHH-DIPG-1 glioma cell viability, MIPE5.0 library, CellTiter-Glo luminescence, qHTS (AID 1347067; cut-off not given, nearly all actives have AC50 up to about 26 µM;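 further: cells exposed to compound for 48 hours before readout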). To be noted: JHH-DIPG-1 glioma viability, CellTiter-Glo ATP luminescence.
Test [5] in a line: sensitizers of A549 cells to miR-34 induction, primary screen, imaging, A549 dox-inducible miR-34, nuclei and caspase counts (AID 1347080;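 active means compounds whose cell count with miR-34 switched on is under 0.7 times the count with it off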). Conditions: A549 miR-34 inducible, Hoechst nuclei count, 48 h.
Test [6] in a line: survival rescue of mitochondrial mutant cells in low glucose, primary screen, MELAS cybrids, Rieske KO mouse fibroblasts, CellTiter-Glo (AID 1508586;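 active means mean z-score across replicates of 1.96 or higher in either the MELAS or the Rieske mutant cell line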;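 further: z relative to plate mean and SD of compound and empty wells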).
Test [7] is described as follows: LFS_MB_P medulloblastoma growth inhibition, cell-based, chromothripsis tumors, cisplatin or BGB combos (AID 1671449).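 Further: cells exposed for 96 hours; 0% = vehicle DMSO and 100% = killing by high DMSO.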 To be noted: LFS_MB_P medulloblastoma cells.
The nature of test [8]: HDN33 neuroblastoma growth inhibition, cell-based, chromothripsis tumors, cisplatin or BGB combos (AID 1671450).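 Further: cells exposed to compound for four days; 0% = vehicle DMSO and 100% = cell killing by high DMSO.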 Conditions: HDN33 neuroblastoma cells, stronger effect = higher value.
Test [9] in a line: ICB984 medulloblastoma cell growth inhibition, synergistic combos for chromothripsis tumors, cisplatin or BGB combos (AID 1671451; call rule not given here;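 further: cells exposed for 96 hours before readout; 0% = vehicle DMSO and 100% = killing by high DMSO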). Conditions: ICB984 medulloblastoma cells, drug combinations, stronger effect = higher value.
Test [10] in a line: LFS_MB_1R medulloblastoma cell growth inhibition, synergistic combos for chromothripsis tumors, cisplatin or BGB combos (AID 1671452).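 Further: cells exposed for 96 hours before readout.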 To be noted: LFS_MB_1R medulloblastoma cells, stronger effect = higher value.
Test [11] is described as follows: HTB85 osteosarcoma cell growth inhibition, synergistic combos for chromothripsis tumors, BGB or cisplatin IC20 combos (AID 1671453).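 Further: cells exposed for 96 hours before readout; 0% = vehicle DMSO and 100% = high DMSO killing control.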 To be noted: HTB85 osteosarcoma cells, drug combinations, stronger effect = higher value.
A short description of test [12]: CRL2098 osteosarcoma cell growth inhibition, synergistic combos for chromothripsis tumors, BGB or cisplatin IC20 combos (AID 1671454).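 Further: cells exposed for 96 h before readout; 0% = vehicle DMSO and 100% = killing by high DMSO.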 Conditions: CRL2098 osteosarcoma cells, drug combinations, stronger effect = higher value.
Test [13] is described as follows: HD-MB03 medulloblastoma cell growth inhibition, synergistic combos for chromothripsis tumors, BGB or cisplatin IC20 combos (AID 1671455; in the data active means inhibition above about 83%;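 further: 0% = vehicle DMSO and 100% = high DMSO as cytotoxic control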). To be noted: HD-MB03 medulloblastoma cells, stronger effect = higher value.
A short description of test [14]: UWB1.289 ovarian carcinoma cell growth inhibition, synergistic combos for chromothripsis tumors, BGB or cisplatin combos (AID 1671456).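 Further: cells exposed to compound for four days; 0% = vehicle DMSO and 100% = killing by high DMSO.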 Conditions: UWB1.289 ovarian carcinoma cells, stronger effect = higher value.
A short description of test [15]: LFS_MB_2R medulloblastoma cell growth inhibition, synergistic combos for chromothripsis tumors, cisplatin combos (AID 1671457).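 Further: cells exposed to compound for four days before readout.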 To be noted: LFS_MB_2R medulloblastoma cells, stronger effect = higher value.
Test [16] can be described thus: MDA-MB-436 breast carcinoma cell growth inhibition, synergistic combos for chromothripsis tumors, BGB or cisplatin combos (AID 1671458; call rule not given here;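 further: cells exposed for 96 hours; 0% = vehicle DMSO and 100% = killing by high DMSO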). To be noted: MDA-MB-436 breast carcinoma growth inhibition, drug combinations, stronger effect = higher value.
Test [17] can be described thus: UWB1.289_BRCA1 ovarian cancer growth, cell-based, BGB or cisplatin combinations (AID 1671459). Conditions: UWB1.289 BRCA1 ovarian carcinoma, drug combinations, stronger effect = higher value.
A short description of test [18]: human astrocyte viability loss, single and combined drugs, cytotoxicity control for chromothriptic childhood tumor combination screen, cell-based, BGB or cisplatin IC20 combos (AID 1671460).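 Further: cells exposed to compounds for 96 hours before viability readout; 0% = vehicle and 100% = killing control.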 To be noted: Human astrocytes, drug combinations, stronger effect = higher value.
Test [19] is described as follows: growth inhibition of BT084 medulloblastoma cells, cell-based, ICGC_MB145, cisplatin and BGB IC40 combos (AID 1671461).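 Further: cells exposed to drugs for 96 hours; 0% = vehicle DMSO and 100% = high DMSO full killing control.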 To be noted: drug combinations, stronger effect = higher value.
The nature of test [20]: growth inhibition of RCMB18 medulloblastoma cells, cell-based, cisplatin and BGB IC40 combos (AID 1671462).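 Further: cells exposed to compound for four days.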 Conditions: stronger effect = higher value.
Test [21] in a line: growth inhibition of CRL1545 osteosarcoma cells, cell-based, cisplatin and BGB IC20 combos (AID 1671464).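 Further: cells exposed to compound for 96 hours before readout; 0% = vehicle DMSO and 100% = high DMSO killing control.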 To be noted: stronger effect = higher value.
A short description of test [22]: SU-DIPG-VI glioma cell viability, MIPE4.0 library, CellTiter-Glo luminescence, qHTS (AID 1347066; cut-off not given, nearly all actives have AC50 up to about 30 µM;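 further: cells exposed to compound for 48 hours before readout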). To be noted: CellTiter-Glo ATP luminescence.
The mark [23] stands for this setting: measured here: combination with BGB IC40, at 0.05 µM.
[24] abbreviates: measured here: with BGB IC20 combination, at 0.5 µM.
[25] abbreviates: measured here: with cisplatin IC20 combination, at 0.5 µM.
[26] abbreviates: measured here: combination with cisplatin, at 0.5 µM.
Where [27] appears, read: measured here: combination with cisplatin, at 5 µM.

Usually AC50 stands for the midpoint of the concentration-response curve, whichever way the signal moves. Turning to `C=CCN(/C=C1\C(=O)O[C@@H](COC)[C@]2(C)C1=C(O)C(=O)C1=C2[C@@H](OC(C)=O)C[C@]2(C)C(=O)CC[C@H]12)CC=C`, the concentration at half-maximal activity (AC50) in test [1] is 16.6 µM (active); in test [2], 9.34 µM (active). For the same compound, in test [3], the compound was classed as inactive.
By inhibition is commonly meant the change of the read-out against control, counted positive when it falls. On to `COC1CCN(C(=O)c2cc(Cc3n[nH]c(=O)c4ccccc34)ccc2F)CC1`, for which the compound was classed as inactive in test [1], in test [2], in [4] and in test [3]. The fold change in test [5] (stronger effect = lower value, cell number ratio, induced over uninduced) is 0.934 (inactive); in test [5] (measured here: relative caspase fold change +Dox/-Dox) it was 0.846. Besides, the cell count in test [5] (measured here: total cells with miR-34 induction, stronger effect = lower value) is 6330; in test [5] (measured here: total cells without miR-34 induction), 6780. Moreover, the z-score in [6] (MELAS cybrid survival, CellTiter-Glo 48 h, stronger effect = higher value) is -0.18 (inactive); in [6] (Rieske KO mouse fibroblast survival, CellTiter-Glo 72 h) it was -0.126. Moreover, the inhibition in [7] (at 0.5 µM, stronger effect = higher value) was -12.1% (inactive) and -16.1% (inactive); in test [7] (measured here: combination with BGB IC20, at 0.005 µM), -30.7% and -15.3%; in test [7] (measured here: combination with BGB IC40, at 0.005 µM), -38.1% and -33.1%; in [7] (setting [23]) it was -30.5% and -42.3%; in test [7] (measured here: combination with cisplatin, at 0.5 µM, stronger effect = higher value) it was -37.8% and -19.2%; in test [7] (measured here: combination with cisplatin, at 5 µM, stronger effect = higher value) it was -40.5% and -57.1%. The inhibition in test [8] (BGB combo, at 5 µM) is -13.6% and 13.4%; in test [8] (at 0.5 µM), -10.1% (inactive) and -7.74% (inactive); in test [8] (cisplatin combo, at 5 µM) it was 23.9% and 26%; in test [8] (setting [24]) it was -20.4% and -10.8%; in test [8] (setting [25]) it was 5.53% and -9.06%; in test [8] (single agent, at 5 µM) it was 14.4% and 38.9%. Besides, the inhibition in test [9] (BGB IC20 combo, at 0.005 µM) was -4.23% and -19.5%; in test [9] (BGB IC40 combo, at 0.005 µM), -0.687% and -29.1%; in [9] (BGB IC40 combo, at 0.05 µM) it was -13.2% and -21.3%; in test [9] (at 0.5 µM), -24.6% (inactive) and -24.2% (inactive); in test [9] (cisplatin combo, at 0.05 µM) it was -19% and -25.6%; in test [9] (cisplatin combo, at 0.5 µM) it was -40.6% and -12.4%. Moreover, the inhibition is -8.06% and -25.7% in test [9] (cisplatin combo, at 5 µM); 0.595% and -12.2% in test [9] (measured here: 5 uM single agent, at 5 µM); -26.2% (inactive) and -13.9% (inactive) in test [10] (at 0.5 µM); -15.2% and -8.03% in test [10] (setting [23]); -30.2% and -13% in test [10] (setting [26]); -19.4% and -3.56% in test [10] (setting [27]). Besides, the inhibition in [11] (at 0.5 µM) was -11.4% (inactive) and 6.36% (inactive); in [11] (measured here: with BGB IC20, at 0.5 µM) it was -12.2% and -3.86%; in [11] (measured here: with BGB IC20, at 5 µM), 12.4% and 5.4%; in test [11] (measured here: with cisplatin IC20, at 0.5 µM), -10.7% and 2.43%; in test [11] (measured here: with cisplatin IC20, at 5 µM) it was 15.8% and -12.3%; in test [11] (single agent, at 5 µM) it was 16.7% and 8.18%. In addition, the inhibition is -48.1% (inactive) and -65.8% (inactive) in test [12] (at 0.5 µM); -70.3% and -24.2% in [12] (measured here: combination with BGB at IC20, at 0.5 µM); -35.2% and -114% in test [12] (measured here: combination with cisplatin at IC20, at 0.5 µM); -3.93% (inactive) and -2.04% (inactive) in [13] (at 0.5 µM); -9.33% and -8.78% in [13] (measured here: combo with BGB at IC20, at 0.5 µM); 4.14% and 1.92% in test [13] (measured here: combo with cisplatin at IC20, at 0.5 µM). Besides, the inhibition in [14] (at 0.5 µM) is -6.03% (inactive) and 1.25% (inactive); in test [14] (measured here: inhibition with BGB combination, at 0.05 µM), -33.1% and -12.4%; in test [14] (measured here: inhibition with cisplatin combination, at 0.05 µM), -15.7% and -19.5%; in test [15] (at 0.5 µM) it was -18.3% (inactive) and -16.9% (inactive); in [15] (setting [26]), -12.3% and -23.2%; in test [15] (setting [27]), -8.19% and -16.7%. Further, the inhibition is -6.48% (inactive) and 5.83% (inactive) in test [16] (at 0.5 µM); -20.6% and -13.1% in [16] (measured here: BGB combination, at 0.5 µM); -22% and -12.5% in test [16] (measured here: BGB combination, at 5 µM); -7.18% and 13.4% in test [16] (measured here: cisplatin combination, at 0.5 µM); 19.7% and 25.3% in test [16] (measured here: cisplatin combination, at 5 µM); -17.2% and 8.15% in [17] (BGB combination, concentration series, at 5 µM). Besides, the inhibition is -15.2% (inactive) and 1.82% (inactive) in test [17] (at 0.5 µM); 1.96% and 12.2% in test [17] (cisplatin combination, concentration series, at 5 µM); -2.67% (inactive) and 18.6% (inactive) in test [18] (at 0.5 µM); -0.687% and 1.82% in [18] (measured here: combo with BGB IC20, at 0.5 µM); -3.5% and 25% in test [18] (measured here: combo with cisplatin IC20, at 0.5 µM); -21.1% (inactive) and -16.8% (inactive) in test [19] (at 0.5 µM). Also, the inhibition in test [19] (cisplatin combination, at 0.5 µM) was -20.5% and -64%; in [19] (cisplatin combination, at 5 µM), -29.9% and -19.1%; in test [19] (measured here: BGB IC40 combination 0.05 uM, at 0.05 µM) it was -40% and -3%; in [19] (single agent, at 5 µM), -18% and 3.41%; in [20] (at 0.5 µM), -19.3% (inactive) and -19.5% (inactive); in test [20] (cisplatin combo, at 5 µM), -5.98% and -18.2%. Besides, the inhibition in test [20] (measured here: BGB IC40 combination, at 0.05 µM) is -15.8% and -4.12%; in test [20] (setting [26]) it was -25.7% and -45.6%; in test [20] (single agent, at 5 µM) it was -29.2% and -17.7%; in test [21] (at 0.5 µM) it was 8.49% (inactive) and 7.34% (inactive); in test [21] (setting [24]), -9.33% and -2.37%; in [21] (setting [25]), 16.1% and 10.8%. Also, the inhibition in test [21] (single agent, at 0.05 µM) was 5.73% and -15.4%; in [21] (single agent, at 5 µM) it was 42.8% and 34.1%.
In the case of `C[C@H]1CNCCCN1S(=O)(=O)c1cccc2cncc(F)c12`, the call in test [1], in test [4] and in test [3] was inactive.
On to `COc1cccc([C@@H](C)NCCCc2ccccc2Cl)c1`, for which the call in test [1], in test [22], in test [4] and in test [3] was inactive.
In the case of `COC(=O)N[C@@H](C)CNc1nccc(-c2cn(C(C)C)nc2-c2cc(Cl)cc(NS(C)(=O)=O)c2F)n1`, the outcome in test [1] and in test [3] was inactive. The AC50 in test [2] was 1.48 µM (active).
Regarding `Cc1nc2ccc(C(=O)N3CCC4(CC3)CC(=O)c3c(cnn3C(C)C)C4)cc2[nH]1`, the compound was classed as inactive in test [1] and in test [4].
